Source: PubChem BioAssay AID1445 (SRMLSC, 2008)
In all, about 220,000 compounds went through this assay and about 910 (0.41%) were called active. The sample holds actives, similar compounds and a random draw of the others, so the mix is not that of the screen.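 How the source made its calls: active means primary inhibition above the hit cutoff, then over 50% inhibition at one or more dose response concentrations (cut at about 23% in these data, passing the limit was not always enough); inconclusive means conflicting primary data, or primary hits not chosen for dose response; inactive means low primary inhibition, or under 50% at every dose.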 Entries with a potency or affinity are not part of this list.

These molecules were tested against Aminopeptidase N (Plasmodium falciparum (isolate 3D7)) (UniProt O96935) (assay: malaria alanyl aminopeptidase activity blockers – biochemical, fluorogenic H-Leu-NHMec substrate, 1536-well (AID 1445;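 further: plate controls were DMSO full reaction for no effect and no enzyme background for full effect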)). Settings: recombinant M1AAP, H-Leu-NHMec fluorogenic kinetic assay; at 30 µM, active compounds read high unless noted.
Chain of Aminopeptidase N (Plasmodium falciparum (isolate 3D7)) (O96935 whole entry, looked up): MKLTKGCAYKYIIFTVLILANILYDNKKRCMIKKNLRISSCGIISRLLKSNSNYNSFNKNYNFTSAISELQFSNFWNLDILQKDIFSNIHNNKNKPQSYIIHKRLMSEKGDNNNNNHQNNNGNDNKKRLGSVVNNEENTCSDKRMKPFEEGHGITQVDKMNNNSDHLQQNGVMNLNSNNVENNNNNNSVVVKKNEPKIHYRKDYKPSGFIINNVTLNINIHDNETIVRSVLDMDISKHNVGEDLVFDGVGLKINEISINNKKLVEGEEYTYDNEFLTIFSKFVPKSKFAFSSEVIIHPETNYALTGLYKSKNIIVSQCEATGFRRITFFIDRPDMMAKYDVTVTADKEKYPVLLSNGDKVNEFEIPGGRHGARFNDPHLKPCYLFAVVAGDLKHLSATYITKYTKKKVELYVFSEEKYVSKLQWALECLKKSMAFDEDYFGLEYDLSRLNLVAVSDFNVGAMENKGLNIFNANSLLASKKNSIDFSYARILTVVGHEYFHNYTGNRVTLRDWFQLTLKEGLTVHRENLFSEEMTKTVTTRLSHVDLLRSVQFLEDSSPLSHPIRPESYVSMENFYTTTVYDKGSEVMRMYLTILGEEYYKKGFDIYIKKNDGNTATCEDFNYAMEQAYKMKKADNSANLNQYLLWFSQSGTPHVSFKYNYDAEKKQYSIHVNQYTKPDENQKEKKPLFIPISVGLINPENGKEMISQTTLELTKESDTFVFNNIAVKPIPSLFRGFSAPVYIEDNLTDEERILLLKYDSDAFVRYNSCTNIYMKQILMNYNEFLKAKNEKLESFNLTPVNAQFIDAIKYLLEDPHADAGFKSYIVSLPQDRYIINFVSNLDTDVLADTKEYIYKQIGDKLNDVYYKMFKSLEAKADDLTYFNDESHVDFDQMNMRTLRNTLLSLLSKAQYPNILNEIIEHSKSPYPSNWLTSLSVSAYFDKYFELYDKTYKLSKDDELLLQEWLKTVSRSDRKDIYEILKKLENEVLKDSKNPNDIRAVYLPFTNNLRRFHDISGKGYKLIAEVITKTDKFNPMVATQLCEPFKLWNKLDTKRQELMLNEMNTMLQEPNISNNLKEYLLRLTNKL
`CC(=O)Nc1cccc(/C(C)=N/NC(=O)c2cc(-c3ccncc3)nc3ccccc23)c1` was tested, and the inhibition was 10.5% (inactive). `Cc1cc(C)n(-c2nc3c(c(=O)[nH]c(=O)n3C)n2Cc2cccc(Br)c2)n1` was tested, and the inhibition was 6.71% (inactive). For `CC1=CC(c2ccc(Cl)cc2)n2nc(N3C(=O)CCC3=O)nc2N1` (centres undefined), the inhibition was 14.2% (inactive). In the case of `Cc1c(Cc2ccccc2)c(=O)oc2cc(OC(=O)c3ccccc3)ccc12`, the inhibition is reported as 1.43% (inactive). With `CCOC(=O)C(=O)Nc1nnc(SCc2ccc(F)cc2)s1` the inhibition was 2.28% (inactive). `CCCc1nc(C)c(-c2ccc(OC)c(OC)c2)c(=O)[nH]1` was tested, and the inhibition was 2.27% (inactive). `Cc1ccccc1CSc1nn2c(=O)c(C)nnc2s1` was tested, and the inhibition was 1.72% (inactive). With `O=c1c2ccccc2nc(SCc2cn3ccsc3n2)n1-c1ccc(F)cc1` the inhibition was -8.24% (inactive). `CCOC(=O)C1(CCOc2ccccc2)CCN(Cc2cnc(C)[nH]2)CC1` was tested, and the inhibition was 6.06% (inactive). In the case of `CCOC(Cn1c(SCc2cc(C(C)=O)ccc2OC)nc2ccccc2c1=O)OCC`, the inhibition is reported as 2.96% (inactive). `Cc1ccc(-n2c(-c3ccco3)n[nH]c2=S)cc1` was tested, and the inhibition was 0.43% (inactive). In the case of `N#C/C(=C\c1ccc(O)c(O)c1)S(=O)(=O)c1ccccc1`, the inhibition is reported as 24.6% (active). `Cc1ccc(NC(=O)c2cc(C(C)(C)C)nn2Cc2ccccc2)cc1` was tested, and the inhibition was 5.05% (inactive). In the case of `Cc1ccc(N2CC(C(=O)Nc3cccnc3)CC2=O)cc1` (centres undefined), the inhibition is reported as -4.99% (inactive). `C/C(=N/N1CCN(c2ccccn2)CC1)c1ccc([N+](=O)[O-])cc1` was tested, and the inhibition was -1.3% (inactive). For `CCC1=NN2C(=N)/C(=C\c3ccc(OCc4cc(=O)n5nc(CC)sc5n4)c(OC)c3)C(=O)N=C2S1`, the inhibition was 32.8% (inactive). With `CCCNC(=O)C1CCN(S(=O)(=O)c2ccc(Br)cc2)CC1` the inhibition was 0.41% (inactive). In the case of `COc1ccccc1OCC(=O)N/N=C1\CCc2ccccc21`, the inhibition is reported as -5.88% (inactive). For `O=C(NC(=S)Nc1ccccc1C(F)(F)F)c1ccccc1F`, the inhibition was -0.76% (inactive). For `COC(=O)c1ccc(OS(=O)(=O)N(C)C)cc1`, the inhibition was -0.39% (inactive). With `COc1ccc(OC)c2c1sc(=NC(=O)C1CC1)n2C` the inhibition was 2.25% (inactive). In the case of `Cc1ccc(S(=O)(=O)Nc2ccccn2)cc1[N+](=O)[O-]`, the inhibition is reported as 2.61% (inactive). In the case of `COc1cc(NC(=S)NC(=O)C(C)C)ccc1NC(=O)c1cc2ccccc2o1`, the inhibition is reported as 10.7% (inactive). In the case of `O=C(CSc1nnc(-c2ccncc2)n1C1CCCCC1)Nc1ccccc1`, the inhibition is reported as 0.45% (inactive). With `CCOC(=O)COc1ccc(/C=C/[N+](=O)[O-])c(OCC(=O)OCC)c1` the inhibition was 1.07% (inactive). For `Cn1c(Cn2nnc(-c3ccccc3)n2)nnc1SCc1ccccc1Cl`, the inhibition was 0.85% (inactive). In the case of `COc1ccc(C2/C(=C(/O)c3ccccc3)C(=O)C(=O)N2CCO)cc1` (centres undefined), the inhibition is reported as 2.56% (inactive). `N#C/C(=C(/O)c1cccs1)c1nc2ccccc2[nH]1` was tested, and the inhibition was 1.8% (inactive). `Oc1c(Cl)cc(Cl)c2cccnc12` was tested, and the inhibition was -7.26% (inactive). In the case of `Nc1ccc(Nc2nc(-c3cc4ccccc4oc3=O)cs2)cc1`, the inhibition is reported as 6.86% (inactive). With `COc1ccccc1NC(=O)C1CCCN(S(=O)(=O)c2cnc[nH]2)C1` (centres undefined) the inhibition was 1.4% (inactive). `CSc1cc(-c2ccccc2)n(C)c(=O)c1C#N` was tested, and the inhibition was 3.47% (inactive). With `FC(F)(F)c1cc(-c2cccs2)nc2cc(-c3cccs3)nn12` the inhibition was 2.78% (inactive). With `CCOc1nonc1C(=N)/C(C(C)=O)=C(\C)O` the inhibition was -1.51% (inactive). With `NC(=O)CC(NC(=O)Cc1ccc(Br)cc1)c1ccc(N2CCN(c3ccccc3)CC2)c([N+](=O)[O-])c1` (centres undefined) the inhibition was 7.14% (inactive). For `O=S(=O)(Nc1nc2ccccc2[nH]1)c1ccccc1`, the inhibition was 1.84% (inactive). In the case of `Cc1ccc(OCCCNCCO)c(Br)c1`, the inhibition is reported as 9.5% (inactive). For `COc1cc([N+](=O)[O-])ccc1NC(=O)CCCOc1ccc(C)cc1`, the inhibition was 17.4% (inactive). `Cn1c(C(O)C(O)c2ccccc2)nc2ccccc21` (centres undefined) was tested, and the inhibition was -1.04% (inactive). For `Cc1ccc(-c2cc(C(=O)O)c3ccccc3n2)c(C)c1`, the inhibition was 3.63% (inactive). With `COC(=O)[C@H](CC(C)C)NC(=O)NCc1ccc(Cl)cc1` the inhibition was 5.26% (inactive). With `COc1ccc(NC(=O)C2OC3OC(C)(C)OC3C3OC(C)(C)OC23)cc1` (centres undefined) the inhibition was 6.98% (inactive). With `O=C(O)CC/C(=C\c1ccc(Cl)c([N+](=O)[O-])c1)c1nc2ccccc2s1` the inhibition was 15.7% (inactive). For `Cc1c(Cc2ccccc2)c(=O)oc2cc(O)ccc12`, the inhibition was 22.2% (inactive). With `CN(C(=O)c1cc2n(n1)C(C(F)(F)F)CC(c1ccco1)N2)c1ccccc1` (centres undefined) the inhibition was 2.19% (inactive). In the case of `COc1ccccc1N1CCN(C(c2ccc(N(C)C)cc2)c2nnnn2CCc2ccccc2)CC1` (centres undefined), the inhibition is reported as -7.04% (inactive). `COc1cccc(C(=O)NCc2ccccc2OC)c1` was tested, and the inhibition was 0.04% (inactive). `Cc1ccc(NC(=O)C2=C(O)c3sccc3N(C)S2(=O)=O)cc1` was tested, and the inhibition was 8.43% (inactive). In the case of `Cc1c(C(=O)NCC(C)C)sc2nc(-c3ccc(F)cc3)cn12`, the inhibition is reported as -1.14% (inactive). In the case of `Cn1c(=O)[nH]c(=O)c2c1nc(N1CCCCC1)n2C/C=N/NC(=O)c1cc(Br)ccc1O`, the inhibition is reported as 20.9% (inactive). `COc1cc(/C=C2/SC(=S)N(CC(=O)Nc3nc4ccccc4s3)C2=O)cc(OC)c1OC` was tested, and the inhibition was 6.28% (inactive). For `O=C(Nc1cccc2cccnc12)c1ccc2c(c1)OCCO2`, the inhibition was 3.45% (inactive). For `COc1cc(/C=C/C(=O)O)cc(S(=O)(=O)N2CCc3ccccc32)c1OC`, the inhibition was 7.41% (inactive). `CCOC(=O)c1[nH]c2ccc(Br)cc2c1NC(=O)CCN1CCOCC1` was tested, and the inhibition was 4.62% (inactive). `CCO[C@@H]1OC(C(=O)N2CCOCC2)=C[C@H](c2ccc(C(F)(F)F)cc2)[C@H]1CCCO` was tested, and the inhibition was 2.16% (inactive). With `O=[N+]([O-])c1cc(C(F)(F)F)ccc1N/N=C/c1cc2ccccc2nc1Cl` the inhibition was -1.36% (inactive). For `Nc1ccnn1Cc1ccc(Br)s1`, the inhibition was 14.7% (inactive). `COc1ccc(NC(=O)CSc2nnc(-c3ccccc3C)n2N)cc1` was tested, and the inhibition was 3.11% (inactive). `c1ccc(C2=Nn3c(nnc3-c3ccco3)SC2)cc1` was tested, and the inhibition was 7.07% (inactive). With `O=C(O)C(Oc1ccc2c3c(c(=O)oc2c1)CCC3)c1ccccc1` (centres undefined) the inhibition was 24.2% (active). `Cn1cc(Br)c(C(=O)Nc2ncc(Br)s2)n1` was tested, and the inhibition was 3.9% (inactive). `COc1ccc(NC(=O)C2CCCN(S(=O)(=O)c3cccc4cccnc34)C2)cc1OC` (centres undefined) was tested, and the inhibition was 28.4% (active). `O=C1Nc2ncccc2OC1CCO` (centres undefined) was tested, and the inhibition was 1.94% (inactive). In the case of `O=S(=O)(Nc1nc2ccc(S(=O)(=O)N3CCCCC3)cc2s1)c1ccccc1`, the inhibition is reported as 23.2% (inactive). `Nc1nonc1C(=O)N/N=C/c1ccncc1` was tested, and the inhibition was 9.52% (inactive). `COc1ccc([N+](=O)[O-])cc1NC(=O)c1cc(C)c(C)o1` was tested, and the inhibition was 8.9% (inactive). For `COc1cccc(C2c3[nH]c4ccccc4c3CCN2Cc2cccn2-c2ncccn2)c1` (centres undefined), the inhibition was 1.34% (inactive). For `CC(C)(CC(=O)O)Cc1nc(-c2ccc(Cl)cc2)no1`, the inhibition was -3.52% (inactive). With `COC(=O)N/N=C/c1cc(Br)ccc1O` the inhibition was 17.8% (inactive). `O=C(N/N=C/c1ccccc1Cl)c1[nH]c2ccc(Br)cc2c1-c1ccccc1` was tested, and the inhibition was -5.79% (inactive). `CN(C)c1oc(-c2ccccc2)nc1C#N` was tested, and the inhibition was 11% (inactive). `COc1ccc(C2OC(=O)CC2C(=O)NCc2ccc(Cl)cc2)cc1OC` (centres undefined) was tested, and the inhibition was -0.93% (inactive). `CCN(CC)CCSc1nc2ccc(OC)cc2[nH]1` was tested, and the inhibition was 1.77% (inactive). `COc1ccc(S(=O)(=O)NCc2cc(-c3ccccc3Cl)no2)cc1` was tested, and the inhibition was 1.55% (inactive). In the case of `CCOc1cccc(Nc2cc3n(c(=O)n2)CCc2cc(OC)c(OC)cc2-3)c1`, the inhibition is reported as 12.6% (inactive). For `Cc1nc(SCC(=O)N2c3ccccc3Sc3ccccc32)n[nH]1`, the inhibition was 4.61% (inactive). `O=[N+]([O-])c1cc(Cl)ccc1-c1nc(-c2ccncc2)no1` was tested, and the inhibition was 3.23% (inactive). `CSc1cc(-c2ccc(Cl)cc2)[nH]c(=O)c1C#N` was tested, and the inhibition was 0.84% (inactive). In the case of `CCN(CC)c1nc2ccccc2nc1-n1nc(C)cc1C`, the inhibition is reported as 25.1% (active). With `O=S(=O)(Nc1ccc(O)c(Sc2nc3ccccc3s2)c1)c1ccc(Cl)cc1` the inhibition was 0.11% (inactive). In the case of `Cc1ccc(S(=O)(=O)Oc2ccccc2/C=N/NC(=O)c2nn(C)cc2[N+](=O)[O-])cc1`, the inhibition is reported as 9.1% (inactive). For `Cc1ccc(N/C=C2/Sc3ccccc3NC2=O)cc1`, the inhibition was -2.38% (inactive). `COc1ccc(OCCSc2nnc(CC(=O)Nc3cccc(Cl)c3Cl)n2C)cc1` was tested, and the inhibition was 23.6% (active). In the case of `CCOC(=O)C(NC(=O)C1CCCN1C(=O)OCc1ccccc1)C(=O)OCC` (centres undefined), the inhibition is reported as -8.77% (inactive). With `CC(=O)N1N=C(c2ccc(C)cc2)CC1c1ccco1` (centres undefined) the inhibition was 6.1% (inactive). In the case of `CCc1nnc(NC(=O)C2CCCN(c3nc(C)cc(C)n3)C2)s1` (centres undefined), the inhibition is reported as 3.57% (inactive). In the case of `CCCCCc1ccc(CC(=O)O)cc1`, the inhibition is reported as 3% (inactive). `COc1ccccc1N1CCN(C(=O)c2ccc3nc[nH]c3c2)CC1` was tested, and the inhibition was 4.75% (inactive). In the case of `CC(=O)c1cccc(-n2nnnc2SCC(=O)Nc2cccc(NC(=O)c3ccco3)c2)c1`, the inhibition is reported as 8.36% (inactive).
